PubChem BioAssay AID488969 (Vanderbilt High Throughput Screening Facility, 2010)
In all, about 110,000 compounds were measured (“z-score”: median about -0.1, highest 2% from about 2 on). The full list was thinned out, with the highest values kept by preference. Calls of active or inactive are those of the source.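 How the source made its calls: active means z-score in the third read window above 3 or below -3; inactive means the rest.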

Molecular target: Metabotropic glutamate receptor 8 (Rattus norvegicus) (UniProt P70579)
Assay: rat mGluR8 modulators via GIRK flux, primary screen, cell-based, thallium flux, HTS (AID 488969)
Conditions: HEK293 rat mGluR8, GIRK (G protein-gated inwardly rectifying potassium channel) thallium flux, FluoZin2; at 10 µM; stronger effect = higher value; submaximal glutamate (EC20) added with thallium

Metabotropic glutamate receptor 8 (Rattus norvegicus), sequence (P70579 whole entry, looked up): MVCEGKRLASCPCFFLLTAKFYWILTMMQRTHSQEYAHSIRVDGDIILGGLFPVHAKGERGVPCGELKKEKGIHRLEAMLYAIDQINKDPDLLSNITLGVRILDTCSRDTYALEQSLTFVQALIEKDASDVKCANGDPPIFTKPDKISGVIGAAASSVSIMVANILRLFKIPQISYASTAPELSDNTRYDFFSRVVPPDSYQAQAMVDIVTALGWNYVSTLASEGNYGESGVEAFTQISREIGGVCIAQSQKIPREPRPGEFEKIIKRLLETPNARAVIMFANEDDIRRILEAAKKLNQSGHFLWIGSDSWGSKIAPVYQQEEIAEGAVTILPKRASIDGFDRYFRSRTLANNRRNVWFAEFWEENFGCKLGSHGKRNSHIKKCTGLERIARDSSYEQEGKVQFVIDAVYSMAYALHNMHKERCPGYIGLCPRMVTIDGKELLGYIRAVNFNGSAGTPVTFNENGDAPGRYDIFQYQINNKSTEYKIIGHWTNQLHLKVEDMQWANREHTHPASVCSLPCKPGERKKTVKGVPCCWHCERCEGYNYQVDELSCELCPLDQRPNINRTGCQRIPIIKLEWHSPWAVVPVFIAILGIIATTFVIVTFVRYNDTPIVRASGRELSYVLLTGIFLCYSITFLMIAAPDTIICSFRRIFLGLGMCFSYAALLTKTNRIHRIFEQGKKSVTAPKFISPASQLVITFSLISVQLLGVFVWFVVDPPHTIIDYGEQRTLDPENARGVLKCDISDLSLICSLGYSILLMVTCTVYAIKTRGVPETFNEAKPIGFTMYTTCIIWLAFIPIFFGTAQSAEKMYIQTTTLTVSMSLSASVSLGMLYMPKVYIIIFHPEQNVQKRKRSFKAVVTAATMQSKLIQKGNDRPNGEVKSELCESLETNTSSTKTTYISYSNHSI

SMILES | z-score
S=C1NCCc2ccc(Cl)cc2C1c1ccccc1 (centres undefined) | -0.00171
CC(C)OC(=O)C1C2C=CC3(CN(Cc4cccs4)C(=O)C13)O2 (centres undefined) | 0.0334
CCCn1c(C)cc(=O)c2cc(NC(=O)c3cnccn3)ccc21 | -0.106
O=C(NC(=S)N1CCN(c2ccc([N+](=O)[O-])cc2)CC1)c1ccc(F)cc1 | 9.01 (active)
CCC(=O)NC(=S)Nc1cccc(NC(=O)c2ccc(Cl)cc2Cl)c1 | 0.179
Fc1ccccc1NC(=S)Nc1ccc(Br)cc1 | 0.657
CCOC(=O)N1CCC(N2C(=O)c3ccccc3C2Nc2c(C)cccc2C)CC1 (centres undefined) | -0.177
CC(C)c1nc(C#N)c(NCCCn2ccnc2)o1 | 0.481
COc1ccc(Nc2nc(N)nc(COc3ccc(OC)cc3)n2)cc1 | -0.113
CCN1CCN(CCCNC(=O)c2cc3c(=O)[nH]c4ccccc4c3s2)CC1 | 0.477
CCN(CC)S(=O)(=O)c1cccc(C(=O)NC(C(=O)NC2=NCCS2)C(C)C)c1 (centres undefined) | 0.126
O=C(CSc1ncccn1)N/N=C/c1cccc([N+](=O)[O-])c1 | 1.35
CCC(=O)NCCn1c(C)cc2ccccc21 | 0.729
c1cc2c3c(cccc3c1)C(N1CCN(C3=Nc4cccc5cccc3c45)CC1)=N2 | -0.0313
CCOC(=O)c1c(-c2ccc(OC)cc2)nc2nonc2c1N | 0.0715
CCCOc1ccc(C2=NNC(c3cccs3)=Nc3ccc(OC)cc32)cc1 | -0.471
COc1cccc(OCC(O)CN2C(C)CCCC2C)c1 (centres undefined) | 0.438
COC(=O)CN1C(=O)CSc2ncccc21 | 0.767
Cc1ccc(C(=O)NC(=S)Nc2ccc3c(c2)OCCO3)c(C)c1 | 2.7
CC1CCC(C(C)C)C(OC(=O)CSc2nc(N)cc(=O)[nH]2)C1 (centres undefined) | -0.124
CC(C)C(=O)Nc1ccc(C(=O)N2CCCCCC2)cc1 | 2.15
CCCCOCCCNC(=O)/C=C/c1ccccc1Cl | -0.149
O=C(Nc1cc(C(F)(F)F)ccc1N1CCOCC1)c1cn2ccccc2n1 | -0.314

SMILES | z-score
Cc1cc(C)nc(-n2nc(C)cc2NC(=O)CNC(C)c2ccccc2)n1 (centres undefined) | 0.124
CC1CCCC(NC(=S)NC(=O)c2ccccc2Br)C1C (centres undefined) | 2.91
O=c1oc(-c2ccco2)nc2ccccc12 | -0.973
CCC(=O)Nc1c(C(=O)N2CCCCCC2)cnn1-c1ccc(C)c(C)c1 | 2.47
Cc1noc(C)c1C(c1ccccc1)S(=O)(=O)c1ccccc1 (centres undefined) | 0.53
CCOc1ccc(NC(=O)CCC(=O)N/N=C/c2ccc([N+](=O)[O-])s2)cc1 | 2.1
O=C1Nc2ccccc2/C1=C\c1cccn1-c1ccc(OC(F)(F)F)cc1 | 2.45
O=C(NCCc1ccc(Cl)cc1)Nc1cccc(Cl)c1 | 0.529
COc1ccc(S(=O)(=O)N(C)CC(=O)Nc2ccccc2OC)cc1 | -0.484
Cc1ccc(NC(=S)N2CCOCC2)cc1 | -0.0267
CCOC(=O)c1ccccc1NC1c2ccccc2C(=O)N1C1CCN(C(=O)OCC)CC1 (centres undefined) | -0.69
CCCOC(=O)c1ccc(NC(=O)c2ccc(Br)o2)cc1 | -0.692
CCNC(=O)c1ccccc1NC(=O)c1cccc(S(=O)(=O)N2CCC(C)CC2)c1 | -1.17
O=C(CN1CCCC1)NC12CC3CC(CC(C3)C1)C2 | -0.0651
CCCNCC1C(Oc2ccc(Cl)cc2)C(=O)N1c1ccccc1C (centres undefined) | 1.55
Oc1c(C=Nc2cccnc2)sc2ccccc12 | -0.313
COCc1cc(C)nc2sc(C(=O)N3CCCCC3)c(N)c12 | 0.33
O=C(CCS(=O)(=O)c1ccc(Cl)cc1)NCCN1C(=O)S/C(=C\c2ccccc2F)C1=O | -0.162
CCCCNC(=S)N/N=C1\CCCCc2ccccc21 | 2.17
COc1ccccc1NC(=S)NCCc1ccccc1 | -0.188
N#CC1(Cc2ccccc2)c2ccccc2C=CN1C(=O)c1ccccc1 (centres undefined) | -0.211
Cc1nc(=O)c(-c2ccccc2)c(C)n1CCO | -0.0934
O=C1CC(c2cccc(Br)c2)c2cc3c(cc2N1)CCC3 (centres undefined) | -0.00205

SMILES | z-score
O=C(Cn1cnc2c(nnn2Cc2ccc(F)cc2)c1=O)N1CCCCC1 | 0.251
Cc1ccc(C(=O)C2C(c3cccs3)NC(=O)NC2(O)C(F)(F)F)cc1 (centres undefined) | 2.58
CCOC(=O)C1=C(C)NC(=O)NC1c1ccc(Br)o1 (centres undefined) | 2.92
Cn1c(CCN2CCN(c3ccc(F)cc3)CC2)nc2cc(NC(=O)c3ccco3)ccc21 | -2.09
FC(F)(F)c1nc2ccccc2nc1N/N=C\c1ccccc1 | 0.3
COc1cccc(CNCCc2c[nH]c3ccccc23)c1OCc1ccc(F)cc1 | 2.04
O=C(Nc1ccc(Br)c(C(F)(F)F)c1)c1ccccc1 | 0.42
O=C(CSc1nnc(CN2CCOCC2)n1-c1ccc(Cl)cc1)Nc1cc(Cl)ccc1O | -0.794
Cc1cccc(NC(=O)CSc2nc3ccc(NC(=O)CSc4nnnn4-c4ccccc4)cc3s2)c1C | 0.181
CCCCOP(=O)(OCCCC)C(O)c1ccc(Br)cc1 (centres undefined) | -0.269
CCOC(=O)c1c(NC(=S)NCCc2ccccc2)sc2c1CC(C(C)C)OC2 (centres undefined) | 3.42 (active)
CCc1ccc(NC(=O)CSc2nc3n[nH]c(C)c3c(=N)n2-c2cccc(OC)c2)cc1 | 0.339
CCOc1ccc(Cn2ccnc2CCl)cc1[N+](=O)[O-] | -0.00871
Cn1ccnc1SCC(=O)Nc1ccc(Oc2ccccc2)cc1 | 2.29
CCn1c(SC(C)C(=O)OC)nnc1-c1c[nH]c2ccccc12 (centres undefined) | -0.657
CCCn1nnc(NC(=O)COc2ccc(Cl)cc2)n1 | -0.244
Cc1ccc(Cn2c(SCC(C)C)nc3c2c(=O)[nH]c(=O)n3C)cc1 | -0.876
CN1CCN(S(=O)(=O)c2cccc(S(=O)(=O)c3ccc(Cl)c(Cl)c3)c2)CC1 | 1.26
CC1(C)NC(=O)N(CC(O)COc2ccc(-c3ccccc3)cc2)C1=O (centres undefined) | -0.0166
O=C(CC(=O)c1cc(Cl)ccc1O)c1ccccc1 | 3.32 (active)
N#Cc1cc(Oc2cccnc2)c(Oc2cccnc2)cc1C#N | 0.18
Cc1nc2ccccc2n1CCc1nc2c3ccccc3nc(=S)n2[nH]1 | -0.257
CCOc1ccccc1NC(=O)Nc1cccc(C(C)=O)c1 | 3.62 (active)

SMILES | z-score
O=C(NCc1ccco1)c1cc(-c2ccc3c(c2)OCO3)on1 | -0.862
C=C(C)CNC(=S)Nc1cccc2cnccc12 | 3.1 (active)
Cc1cc(N2CCCCCC2)nc2ccccc12 | -0.134
Cc1ccc(S(=O)(=O)N(C)C)cc1NC(=O)CCNC(=O)c1ccccc1Cl | -0.212
CCCCN(C)C(=S)Nc1ccc(Oc2ccccc2)cc1 | 1.42
Cc1ccc(C2CC2C(=O)NNC(=S)Nc2cccc(Cl)c2)cc1 (centres undefined) | 5.51 (active)
Cc1cc(C)c2c(N)c(C(=O)c3cccc(Cl)c3)sc2n1 | -0.231
Cc1ccc(OCc2nnc(SCC(=O)c3cccs3)n2-c2ccccc2)cc1C | 0.316
CCCNc1cc(C)c(C#N)c2nc3ccccc3n12 | -1.34
CC1(C)Cc2cccc(OCC(=O)Nc3cccnc3)c2O1 | 0.958
c1ccc(-c2ccc(-c3cnc4n3CCCCC4)cc2)cc1 | 0.704
Cc1ccc2cc3cc(C(=O)N4CCN(Cc5ccccc5)CC4)sc3nc2c1 | 0.586
COc1ccc2nc(C(F)(F)C(F)(F)F)c(C#N)c(N)c2c1 | -0.334
CN(C)S(=O)(=O)c1cccc(C(=O)NC2CCCc3ccccc32)c1 (centres undefined) | -0.104
O=C(OCc1ccccc1)Oc1cncc(C(=O)O)c1 | 2.64
CCCCNC(=O)c1ccccc1Cl | -0.135
CC(=C/c1ccc(C(C)C)cc1)/C=N/NC(=O)c1ccncc1 | 2.21
CCOC(=O)C1CCCN(C(=O)c2ccco2)C1 (centres undefined) | 0.661
CC(C)COC(=O)C(C#N)c1nc2ccccc2nc1N1CCN(Cc2ccccc2)CC1 (centres undefined) | -0.213
CCOC(=O)C1CCCN(C(=O)c2cc3c(C)nc4ccccc4c3o2)C1 (centres undefined) | -0.243
C/C(CC(O)c1ccc2ccccc2n1)=N/O (centres undefined) | 5.27 (active)
CCOC(=O)c1cnc(SC)nc1N | -0.0813
COc1ccc(Nc2nc(N3CCCC3)nc(N3CCCC3)n2)c(OC)c1 | 0.55

SMILES | z-score
CC1=CC(c2ccccc2)n2nc(N3C(=O)C4CC=CCC4C3=O)nc2N1 (centres undefined) | -0.783
CC(=O)c1c(C)[nH]c(C(=O)COC(=O)CNS(=O)(=O)c2ccccc2)c1C | -0.187
CCOC(=O)C1=C(C)N=C2SC(C)C(=O)N2C1c1ccc(OCC)c(OCC)c1 (centres undefined) | 0.125
O=C(Nc1ccc(SC(F)F)cc1)C12CCC(CC1)C2 | 3.38 (active)
CCOc1cc([C@H]2[C@@H]3CCCC[C@]3(O)CCN2CC(=O)NCc2ccco2)ccc1O | -0.351
O=C(COc1ccc(Cl)cc1)Nc1c(-c2cccs2)nc2ccccn12 | -0.182
Cc1nc2ccccc2c(=O)n1/N=C/c1ccncc1 | -0.171
CCn1cc(CNC(=O)CCSc2nc(-c3ccco3)cc(C(F)(F)F)n2)cn1 | -0.23
O=C(NC(=S)Nc1ccc(Br)cn1)c1cncc(Br)c1 | 0.371
Oc1[nH]c2ccccc2c1/C=N/c1nccs1 | 2.09
Cc1cc(C)nc(N2CCC(C(=O)Nc3ccc(Oc4ccccc4)cc3)CC2)n1 | -0.163
CNC(=O)c1ccc(-n2nc(C)cc2-c2ccccc2)cc1 | -0.167
S=C(Nc1cccc(Cl)c1)Nc1cccc2cnccc12 | 2.74
COc1ccc(N2CCN(CCNC(=O)Nc3ccc(Cl)cc3)CC2)cc1 | 0.451
O=C1/C(=C/c2ccc(F)cc2)SC(=S)N1Nc1ncc(C(F)(F)F)cc1Cl | 0.426
COC(=O)CN(c1nc(C)cc(OC)n1)S(=O)(=O)c1ccccc1 | -0.5
CCOC(=O)C1=C(C)NC(=O)CC1c1ccccc1 (centres undefined) | 0.409
CCCn1c(=N)n(CC(O)COc2cccc(C)c2)c2ccccc21 (centres undefined) | 3.74 (active)
CCN(CC)S(=O)(=O)c1ccc(NC(=O)COC(=O)c2ccc(-n3nc(C)cc3C)cc2)cc1 | 0.0126
Cc1ccc(Cn2c(NCCc3ccccc3)nc3c2c(=O)n(C)c(=O)n3C)cc1 | -0.251
Cc1csc2nc(CNS(=O)(=O)N(C)C)cn12 | -0.402
CCN(c1nc(C)cc(OC)n1)S(=O)(=O)c1ccccc1 | -0.243
